Measured values published in the supplement of paper PMC10338343.
± gives the standard deviation.

These sequences were tested on MILI (PIWIL2) piRISC loaded with L1MC piRNA (26 nt) (assay: pre-steady-state target cleavage rate (min^-1); guide: L1MC piRNA 5'p-UAACUAAAUACUAUGCAAGCUGUAGG; MIWI and MILI are mouse PIWI proteins and EfPiwi is from a freshwater sponge; tags in brackets are library labels; higher = faster piRNA-guided slicing of the target). Conditions: auxiliary factor: 500 nM mouse GTSF1.
Outline: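 Cleave-'n-Seq reactions paired 0.1 nM transcribed, DNA-blocked target RNA library with 1 nM active affinity-purified piRISC holding one synthetic guide, plus or minus 500 nM GTSF1 partner protein, in HEPES–potassium acetate buffer at 33 °C for 0–8 or 0–960 min. After sequencing of uncleaved targets and normalisation to depth and weakly complementary targets, the pre-steady-state cleavage rate was taken from a burst-and-steady-state fit. Three trials were pooled, and k3 was capped at 0.0001 min^-1.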

| Sequence | pre-steady-state target cleavage rate |
| --- | --- |
| UCCUGGAUCAGCUUCGAUAGUAUUUACAAA | 0.00974 ± 0.005 |
| UCCUGGUACAGCUUGCUUAGUAUUUUCAAA | 0.0244 ± 0.0078 |
| UCCUGCUAGUCCUUGCAUAGUAUUUACAAA | 0.0056 ± 0.004 |
| UCCUGGAUGUCGAUGCAUAGUUUUAAGUUA | 0.00654 ± 0.0039 |
| UCCUGGAACAGCUUCGUUAGUAUUUAGUAA | 0.115 ± 0.017 |
| UCCUGGAUGAGCUUGCAUUGUAUUUAGAUA | 0.156 ± 0.038 |
| UCCUGGAUGUCGAUGCAUAGUAUUUAAUUA | 0.0256 ± 0.0092 |
| UCCUGGAACAGCUUGCUUAGAAUUUAGUUA | 0.0285 ± 0.0057 |
| UCCUGGAUCAGCUUGCUUAGAAUUUAGUUA | 0.0318 ± 0.0073 |
| UCCUGGAUGUGCUUGCAUAGUAUUUCGUUA | 0.0261 ± 0.0098 |
| UCCUGGAUGUCGAAGCAUCGUAUUUAGUUA | 0.00755 ± 0.0031 |
| UCCUGGAUCAGCUUGCAUAGUAAUUACUUA | 0.0264 ± 0.0065 |
| UCCUGGAUGUGCUUCGAUAGUAUUUAGUUA | 0.0415 ± 0.0078 |
| UCCUGGAUCAGCUUGCAUAGUAUAAUGUUA | 0.116 ± 0.013 |
| UCCUGGAACAGGUUCCAUAGUAUUUAGUUA | 0.202 ± 0.066 |
| UCCUGGAUGAGCUUGCAAAGUAUUUAGAUA | 0.117 ± 0.022 |
| UCCUGGAUGUGCUUGCAUAGUAUUUUGUAA | 0.00939 ± 0.0045 |
| UCCUGGAUGAGCUUGCUUAGAAUUUAGUUA | 0.0121 ± 0.0047 |

| Sequence | pre-steady-state target cleavage rate |
| --- | --- |
| UCCUGGAUGAGCUUGCAUAGUAUUUUGAUA | 0.0343 ± 0.014 |
| UCCUCCUACAGCUUGCAUAGUAAAAAGUUA | 0.0965 ± 0.016 |
| UCCUGGAUGUGCUUGGAUAGAAUUUAGUUA | 0.00729 ± 0.0047 |
| UCCUCCUACAGCUUGCAUAGUUAUUACAAA | 0.0124 ± 0.0054 |
| UCCUGGAUGUCGAUGCAUAGUAUUUAUUUA | 0.0578 ± 0.015 |
| UCCUGGAUGUGCUUGCAUAGUAUUUAGUGA | 0.11 ± 0.017 |
| UCCUGGAUGUCGAUGCUUAGUAUUUAGUAA | 0.0164 ± 0.0045 |
| UCCUGCUACAGCUACCAUAGUAUUUAGAAA | 0.0677 ± 0.021 |
| UCCUGGAUGUCGUUGCAAAGUAUUUUGUUA | 0.0092 ± 0.0056 |
| UCCUGGAUGUGCUUGCAUAGAAUUUAGUAA | 0.00482 ± 0.0043 |
| UCCUGGUACUGCUUGCAUAGUAUUUACUUA | 0.0201 ± 0.0085 |
| UCCUGGAACACCUUGCAUAGUAUUUACUUA | 0.0546 ± 0.018 |
| UCCUGGAUGUCGAACCAUAGUAUUUGAGUUA | < 0.0001 |
| UCCUGGAUGUCCUUGCAUAGUAUAAAGUAA | 0.0169 ± 0.0066 |
| UCCUGCUAGUCCUUGCAUAGUAUUUAGUAA | 0.0749 ± 0.018 |
| UCCUGGAUGUGCUUGCAUUCUAUUUAGUUA | 0.0101 ± 0.004 |
| UCCUGGAUGUGCUUGCAUAGUAUUUUCAAA | 0.00462 ± 0.0044 |
| UCCUGGUACAGCUUGCAUAGUUUUUUGUUA | 0.0564 ± 0.015 |

Same assay, conditions: auxiliary factor: none (no GTSF1)

| Sequence | pre-steady-state target cleavage rate |
| --- | --- |
| UCCUGGAUGUCGAACCAUUAGUAUUUAGUUA | < 0.0001 |
| UCCUGGAUGUCGAACCAUAAUAUUUAGUUA | < 0.0001 |
| UCCUGGAUGUCGAACGUAUCUAUUAAGUUA | < 0.0001 |
